In the supplement of paper PMC8975748:
Structures can show the parent of a compound that is named as a salt. ± gives the standard deviation of the averaged measurements.

Legend:
[1] = test system: Saccharomyces cerevisiae BY4741 SeMeCo community; assay: mean cell size (pixel area) (pixels); higher = larger cells; conditions: 10 µM; 24 h; SM minimal medium
Summary of the method: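 Mean cell pixel area per well was determined by automated confocal microscopy with Harmony analysis of paraformaldehyde-fixed cells. The cells, a Saccharomyces cerevisiae BY4741 community of four plasmids that each complement one auxotrophy and carry a fluorescent marker, were incubated for 24 h with drug at a final 10 µM in SM medium in 384-well plates. Numbers are averaged over 3 replicates. Same SeMeCo high-content imaging drug screen: Selleck FDA-approved drugs at 10 µM, 24 h in SM medium, 384-well plates, 3 replicates.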

[2] = test system: Saccharomyces cerevisiae BY4741 SeMeCo community; assay: z-score of prototroph abundance vs DMSO median; higher = larger share of this subpopulation than in DMSO controls; conditions: 10 µM; 24 h; SM minimal medium; subpopulation (auxotrophy): Prototroph
Summary of the method: (§1)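 Cells of a Saccharomyces cerevisiae BY4741 community, carrying four plasmids that each restored one auxotrophy and encoded a distinct fluorescent protein, were pre-grown overnight to OD600 1.0 and diluted to 0.3. A 70 µl volume was added to 384-well plates acoustically predosed with library drugs (10 µM final) and grown 24 h in minimal SM medium. After paraformaldehyde fixation, automated confocal microscopy was used, with single-auxotroph fluorescent strains for thresholds and autofluorescence correction. The abundance of each subpopulation was scored as a z-score against the vehicle-well median.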

[3] = test system: Saccharomyces cerevisiae BY4741 SeMeCo community; assay: z-score of subpopulation abundance vs DMSO median, subpopulation auxotrophic for M; higher = larger share of this subpopulation than in DMSO controls; conditions: 10 µM; 24 h; SM minimal medium; subpopulation (auxotrophy): M
Summary of the method: as §1

[4] = test system: Saccharomyces cerevisiae BY4741 SeMeCo community; assay: z-score of subpopulation abundance vs DMSO median, subpopulation auxotrophic for L; higher = larger share of this subpopulation than in DMSO controls; conditions: 10 µM; 24 h; SM minimal medium; subpopulation (auxotrophy): L
Summary of the method: as §1

[5] = test system: Saccharomyces cerevisiae BY4741 SeMeCo community; assay: z-score of subpopulation abundance vs DMSO median, subpopulation auxotrophic for U; higher = larger share of this subpopulation than in DMSO controls; conditions: 10 µM; 24 h; SM minimal medium; subpopulation (auxotrophy): U
Summary of the method: as §1

[6] = test system: Saccharomyces cerevisiae BY4741 SeMeCo community; assay: z-score of subpopulation abundance vs DMSO median, subpopulation auxotrophic for H; higher = larger share of this subpopulation than in DMSO controls; conditions: 10 µM; 24 h; SM minimal medium; subpopulation (auxotrophy): H
Summary of the method: as §1

[7] = test system: Saccharomyces cerevisiae BY4741 SeMeCo community; assay: z-score of subpopulation abundance vs DMSO median, subpopulation auxotrophic for LU; higher = larger share of this subpopulation than in DMSO controls; conditions: 10 µM; 24 h; SM minimal medium; subpopulation (auxotrophy): LU
Summary of the method: as §1

[8] = test system: Saccharomyces cerevisiae BY4741 SeMeCo community; assay: z-score of subpopulation abundance vs DMSO median, subpopulation auxotrophic for LM; higher = larger share of this subpopulation than in DMSO controls; conditions: 10 µM; 24 h; SM minimal medium; subpopulation (auxotrophy): LM
Summary of the method: as §1

[9] = test system: Saccharomyces cerevisiae BY4741 SeMeCo community; assay: z-score of subpopulation abundance vs DMSO median, subpopulation auxotrophic for HM; higher = larger share of this subpopulation than in DMSO controls; conditions: 10 µM; 24 h; SM minimal medium; subpopulation (auxotrophy): HM
Summary of the method: as §1

[10] = test system: Saccharomyces cerevisiae BY4741 SeMeCo community; assay: z-score of subpopulation abundance vs DMSO median, subpopulation auxotrophic for HU; higher = larger share of this subpopulation than in DMSO controls; conditions: 10 µM; 24 h; SM minimal medium; subpopulation (auxotrophy): HU
Summary of the method: as §1

[11] = test system: Saccharomyces cerevisiae BY4741 SeMeCo community; assay: z-score of subpopulation abundance vs DMSO median, subpopulation auxotrophic for HL; higher = larger share of this subpopulation than in DMSO controls; conditions: 10 µM; 24 h; SM minimal medium; subpopulation (auxotrophy): HL
Summary of the method: as §1

[12] = test system: Saccharomyces cerevisiae BY4741 SeMeCo community; assay: z-score of subpopulation abundance vs DMSO median, subpopulation auxotrophic for HLU; higher = larger share of this subpopulation than in DMSO controls; conditions: 10 µM; 24 h; SM minimal medium; subpopulation (auxotrophy): HLU
Summary of the method: as §1

[13] = test system: Saccharomyces cerevisiae BY4741 SeMeCo community; assay: z-score of subpopulation abundance vs DMSO median, subpopulation auxotrophic for HLM; higher = larger share of this subpopulation than in DMSO controls; conditions: 10 µM; 24 h; SM minimal medium; subpopulation (auxotrophy): HLM
Summary of the method: as §1

[14] = test system: Saccharomyces cerevisiae BY4741 SeMeCo community; assay: z-score of subpopulation abundance vs DMSO median, subpopulation auxotrophic for HUM; higher = larger share of this subpopulation than in DMSO controls; conditions: 10 µM; 24 h; SM minimal medium; subpopulation (auxotrophy): HUM
Summary of the method: as §1

[15] = test system: Saccharomyces cerevisiae BY4741 SeMeCo community; assay: z-score of subpopulation abundance vs DMSO median, subpopulation auxotrophic for LUM; higher = larger share of this subpopulation than in DMSO controls; conditions: 10 µM; 24 h; SM minimal medium; subpopulation (auxotrophy): LUM
Summary of the method: as §1

[16] = test system: Saccharomyces cerevisiae BY4741 SeMeCo community; assay: z-score of subpopulation abundance vs DMSO median, subpopulation auxotrophic for HLUM; higher = larger share of this subpopulation than in DMSO controls; conditions: 10 µM; 24 h; SM minimal medium; subpopulation (auxotrophy): HLUM
Summary of the method: as §1

[17] = test system: Saccharomyces cerevisiae BY4741 SeMeCo community; assay: z-score of subpopulation abundance vs DMSO median, subpopulation auxotrophic for UM; higher = larger share of this subpopulation than in DMSO controls; conditions: 10 µM; 24 h; SM minimal medium; subpopulation (auxotrophy): UM
Summary of the method: as §1

Structure (SMILES)	mean cell size [1]	z-score of prototroph abundance [2]	z-score of subpopulation abundance [3]	z-score of subpopulation abundance [4]	z-score of subpopulation abundance [5]	z-score of subpopulation abundance [6]	z-score of subpopulation abundance [7]	z-score of subpopulation abundance [8]	z-score of subpopulation abundance [9]	z-score of subpopulation abundance [10]	z-score of subpopulation abundance [11]	z-score of subpopulation abundance [12]	z-score of subpopulation abundance [13]	z-score of subpopulation abundance [14]	z-score of subpopulation abundance [15]	z-score of subpopulation abundance [16]	z-score of subpopulation abundance [17]
COC(=O)C1=C(C)NC(C)=C(C(=O)OCCN2CCN(C(c3ccccc3)c3ccccc3)CC2)C1c1cccc([N+](=O)[O-])c1 (stereo unspecified) [Manidipine]	12 ± 0.18	-1.43	1.78	0.96	-1.02	2.53	-1.04	2.53	2.14	0.65	2.76	1.73	0.64	2.11	0.72	–	–
CC1(C)S[C@@H]2[C@H](NC(=O)[C@H](NC(=O)N3CCN(S(C)(=O)=O)C3=O)c3ccccc3)C(=O)N2[C@H]1C(=O)O [Mezlocillin Sodium]	12.5 ± 0.21	0.2	-0.07	0.24	0	0.1	0.6	-0.38	–	0.3	-0.55	0.28	-0.19	-0.29	-0.16	-0.69	–
CC(=O)[C@H]1CC[C@H]2[C@@H]3CC=C4C[C@@H](O)CC[C@]4(C)[C@H]3CC[C@]12C [Pregnenolone]	12.46 ± 0.12	0.29	-0.05	1.12	–	-0.46	-0.42	0.32	-0.44	-0.76	0.47	-0.1	0.71	-0.94	–	–	-0.48
COCC1=C(C(=O)OC(C)OC(=O)OC(C)C)N2C(=O)[C@@H](NC(=O)/C(=N\OC)c3csc(N)n3)[C@H]2SC1 (stereo partly specified) [Cefpodoxime proxetil]	12.25 ± 0.089	-0.89	0.5	-0.07	–	-0.09	0.31	0.62	0.76	0.99	–	0.57	-0.08	0.76	–	–	–
CC1CCc2cc(F)cc3c(=O)c(C(=O)O)cn1c23 (stereo unspecified) [Flumequine]	12.3 ± 0.18	–	-1.12	-0.69	0.29	-1	-0.58	-1.29	-1.42	0.37	-0.81	0.18	-0.73	-0.88	-0.22	–	-1.16
CCN(CC)CCNC(=O)c1cc(Cl)c(N)cc1OC [Metoclopramide]	12 ± 0.25	-1.14	0.35	-0.22	1.49	-0.88	0.6	0.08	0.05	1.02	-0.39	1.27	0.54	0.35	1.17	–	1.28
Fc1ccc([C@@H]2CCNC[C@H]2COc2ccc3c(c2)OCO3)cc1 [Paroxetine mesylate]	12.1 ± 0.27	–	-0.51	0.03	0.96	–	0.46	-0.87	–	-0.22	–	0	0.34	-0.17	-0.39	-0.05	0.67
Nc1nnc(-c2cccc(Cl)c2Cl)c(N)n1 [Lamotrigine]	12.37 ± 0.07	-1.13	0.91	2.5	-0.91	0.08	0.85	1.83	1.25	-0.39	1.44	0.23	0.44	0.8	1.86	–	0.01
